Three compounds from PubChem BioAssay (EPA / NIEHS) can be followed below.

The structures appear in SMILES notation. Active and inactive are the calls of the source. How the source made its calls: active means hit-call score of the fitted dose curve at least 0.9, where 1 is the maximum; inactive means score below 0.9.

Assay [1] is described as follows: ATG_CMV_CIS: Attagene CIS-FACTORIAL HepG2 Assay for human CMV (Internal Marker) (AID 2282928).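 Further: endpoint acts as a background internal control marker rather than a target.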 The settings on record: HepG2 CMV promoter reporter, transcription factor profiling; actives raise or lower the signal. The procedure, abridged: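 Reporter transcripts from transfected HepG2 cells are isolated after 24 h of chemical dosing, reverse-transcribed and amplified. Fragments labeled with 6-FAM are cut with HpaI and quantified by capillary electrophoresis; DMSO defines baseline.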

Assay [2] in a line: ATG_M_32_CIS: Attagene CIS-FACTORIAL HepG2 Assay for M32 Transcription Factor (Internal Marker) (AID 2282949).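 Further: background control marker of the multiplexed CIS panel rather than a real target.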 The settings on record: HepG2 Attagene cis-factorial M32 reporter, mRNA; actives raise or lower the signal. The procedure, abridged:
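Transient MRTU transfection of HepG2; 24 h compound treatment; TriZol RNA, oligo(dT) RT, reporter PCR, 6-FAM primer extension, HpaI cut, CE. Gain/loss of signal vs DMSO.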

Assay [3] concerns the target Hepatocyte nuclear factor 6 (Homo sapiens) (UniProt Q9UBC0). In words: ATG_HNF6_CIS: Attagene CIS-FACTORIAL HepG2 Assay for human Hepatocyte Nuclear Factor 6 (HNF6) (AID 2282952). The settings on record: HepG2 Attagene cis-factorial HNF6 reporter transcription; actives raise or lower the signal. Summed up:
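Activity values derive from bidirectional fitting against DMSO of reporter mRNA levels, measured by capillary electrophoresis of labelled RT-PCR products from HepG2 cells exposed 24 h.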

Assay [4] deals with Heat shock factor protein 1 (Homo sapiens) (UniProt Q00613). In words: ATG_HSE_CIS: Attagene CIS-FACTORIAL HepG2 Assay for human Heat Shock Transcription Factor 1 (HSE) (AID 2282953). Conditions: HepG2 HSE cis-reporter, Attagene RNA transcription; actives raise or lower the signal. The procedure, abridged: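 HepG2 cells transiently transfected with multiple reporter transcription units under cis-regulatory promoter control, measuring endogenous transcription factor activity. After 24 h chemical exposure, reporter mRNA quantified by RT-PCR, fluorescent labelling, HpaI digestion and capillary electrophoresis; bidirectional fit versus DMSO.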
Chain of Heat shock factor protein 1 (Homo sapiens) (Q00613 whole entry, looked up): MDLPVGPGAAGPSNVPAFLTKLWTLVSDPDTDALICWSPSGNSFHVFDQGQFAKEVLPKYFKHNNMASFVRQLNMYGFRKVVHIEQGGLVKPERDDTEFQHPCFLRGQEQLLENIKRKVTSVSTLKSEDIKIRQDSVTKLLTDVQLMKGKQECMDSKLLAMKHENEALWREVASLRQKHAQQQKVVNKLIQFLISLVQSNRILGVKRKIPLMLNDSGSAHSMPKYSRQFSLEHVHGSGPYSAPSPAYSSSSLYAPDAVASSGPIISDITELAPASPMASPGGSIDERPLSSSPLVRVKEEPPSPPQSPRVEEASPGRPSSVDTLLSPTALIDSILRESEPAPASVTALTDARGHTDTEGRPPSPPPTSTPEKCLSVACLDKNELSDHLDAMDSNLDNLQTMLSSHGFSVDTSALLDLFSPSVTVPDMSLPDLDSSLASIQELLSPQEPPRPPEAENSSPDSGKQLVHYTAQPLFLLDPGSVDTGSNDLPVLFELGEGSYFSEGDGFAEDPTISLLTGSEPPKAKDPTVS

A short description of assay [5]: ATG_RORE_CIS: Attagene CIS-FACTORIAL HepG2 Assay for human RAR-related Orphan Receptor Element (RORE) (AID 2282959). The settings on record: HepG2 Attagene cis-factorial RORE reporter, mRNA; actives raise or lower the signal. The procedure, abridged:
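Transfect HepG2 with MRTUs; treat 24 h; extract RNA; RT with oligo(dT); PCR with reporter-specific primers; 6-FAM primer extension; HpaI digest 2 h at 37 C; capillary electrophoresis. Fit vs DMSO, bidirectional.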

Assay [6] is described as follows: ATG_TA_CIS: Attagene CIS-FACTORIAL HepG2 Assay for human TA Basal Promoter (AID 2282964). The settings on record: HepG2 Attagene CIS-factorial TA basal promoter reporter; actives raise or lower the signal. The procedure, abridged:
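HepG2 cells transiently transfected with multiplexed cis-promoter reporter units, dosed 24 h. Reporter mRNA measured by RT-PCR, 6-FAM labelling, HpaI digestion and capillary electrophoresis; bidirectional fit versus DMSO baseline, serving as background control.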

Assay [7] can be described thus: ATG_TCF_b_cat_CIS: Attagene CIS-FACTORIAL HepG2 Assay for human T-Cell-Factor with beta-catenin (TCF/b-cat) (AID 2282965). Conditions: HepG2 TCF/beta-catenin cis-reporter transcription, actives raise or lower the signal. The procedure, abridged: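 Measured: reporter mRNA in HepG2 transiently transfected with cis-promoter reporter units, 24 h after chemical addition. Fitting was bidirectional, DMSO as negative control.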

Assay [8] is described as follows: ATG_TAL_CIS: Attagene CIS-FACTORIAL HepG2 Assay for human TAL Basal Promoter (AID 2282966).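 Further: background control endpoint measuring basal TAL promoter reporter mRNA not a specific factor.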 The settings on record: HepG2 Attagene cis-factorial TAL promoter reporter; actives raise or lower the signal. The procedure, abridged:
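Transiently transfected HepG2 (cis-regulated reporter units), 24 h treatment, mRNA read by fluorescent CE after RT-PCR; bidirectional fit, DMSO baseline.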

Assay [9] can be described thus: ATG_TGFb_CIS: Attagene CIS-FACTORIAL HepG2 Assay for human Transforming Growth Factor (TGF) (AID 2282967). Conditions: HepG2 Attagene CIS TGFb reporter, mRNA transcription; actives raise or lower the signal. Summed up:
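HepG2 cells transiently transfected with cis-promoter-driven multiplexed reporter units; 24 h compound exposure. Reporter mRNA measured by RT-PCR, 6-FAM labeling, HpaI digestion and capillary electrophoresis; bidirectional fit versus DMSO baseline.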

Assay [10] is described as follows: ATG_VDRE_CIS: Attagene CIS-FACTORIAL HepG2 Assay for human Vitamin D Receptor Element (VDRE) (AID 2282968). The settings on record: HepG2 VDRE cis-reporter transcription, actives raise or lower the signal. Summed up:
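Measures endogenous factor activity through cis-element-driven reporter transcripts in transiently transfected HepG2. Cells are treated 24 h; reporter mRNA is quantified by RT-PCR and capillary electrophoresis; fitting is bidirectional.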

The target of assay [11] is X-box-binding protein 1 (Homo sapiens) (UniProt P17861). The assay is described as follows: ATG_Xbp1_CIS: Attagene CIS-FACTORIAL HepG2 Assay for human X-box Binding Protein 1 (XBP1) (AID 2282972). Conditions: HepG2 XBP1 cis-element reporter, Attagene multiplex; actives raise or lower the signal. Summed up: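 Changes in reporter transcript abundance, read by RT-PCR and capillary electrophoresis, reflect endogenous transcription factor activity. Transfected HepG2 cells received compound for 24 hours; DMSO defined baseline for bidirectional analysis.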
Chain of X-box-binding protein 1 (Homo sapiens) (P17861 whole entry, looked up): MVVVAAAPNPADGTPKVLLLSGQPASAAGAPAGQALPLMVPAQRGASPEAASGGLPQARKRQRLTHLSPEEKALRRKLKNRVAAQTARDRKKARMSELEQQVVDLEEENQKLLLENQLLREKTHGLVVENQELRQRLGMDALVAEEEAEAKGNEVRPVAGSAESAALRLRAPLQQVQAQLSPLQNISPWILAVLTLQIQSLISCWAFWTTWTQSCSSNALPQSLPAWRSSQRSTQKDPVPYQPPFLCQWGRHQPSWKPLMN

In assay [12] the target is Transcriptional activator Myb (Homo sapiens) (UniProt P10242). The assay is described as follows: ATG_Myb_CIS: Attagene CIS-FACTORIAL HepG2 Assay for human Myeloblastosis (Myb) Proto-Oncogene Transcription Factor (AID 2282986). The settings on record: HepG2 Attagene CIS-FACTORIAL Myb reporter transcription; actives raise or lower the signal. Summed up: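 Using HepG2 liver cells bearing transiently transfected cis-promoter reporter constructs, the assay measures induction or loss of reporter mRNA after 24 hours of dosing. Detection used fluorescently labeled RT-PCR products separated by capillary electrophoresis.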
Chain of Transcriptional activator Myb (Homo sapiens) (P10242 whole entry, looked up): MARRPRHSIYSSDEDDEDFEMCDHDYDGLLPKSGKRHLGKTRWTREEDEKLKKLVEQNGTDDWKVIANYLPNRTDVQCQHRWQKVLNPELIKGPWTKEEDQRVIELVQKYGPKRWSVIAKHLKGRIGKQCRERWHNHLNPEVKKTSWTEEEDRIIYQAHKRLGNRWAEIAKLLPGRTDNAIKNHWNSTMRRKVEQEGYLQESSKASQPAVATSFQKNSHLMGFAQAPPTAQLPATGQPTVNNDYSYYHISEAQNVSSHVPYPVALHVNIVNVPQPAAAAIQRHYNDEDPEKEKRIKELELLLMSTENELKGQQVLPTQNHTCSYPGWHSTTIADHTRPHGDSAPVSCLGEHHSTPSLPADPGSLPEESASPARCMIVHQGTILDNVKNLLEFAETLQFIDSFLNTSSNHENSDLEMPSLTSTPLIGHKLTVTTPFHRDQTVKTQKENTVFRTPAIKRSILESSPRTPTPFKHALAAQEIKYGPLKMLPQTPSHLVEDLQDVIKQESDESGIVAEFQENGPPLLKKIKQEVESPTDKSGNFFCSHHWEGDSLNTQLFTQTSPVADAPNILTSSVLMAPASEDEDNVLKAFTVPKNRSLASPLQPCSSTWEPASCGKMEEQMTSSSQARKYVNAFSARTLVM

Assay [13] concerns the target Nuclear respiratory factor 1 (Homo sapiens) (UniProt Q16656). The assay is described as follows: ATG_NRF1_CIS: Attagene CIS-FACTORIAL HepG2 Assay for human Nuclear Respiratory Factor 1 (NRF1) Orphan Gene (AID 2282987). The settings on record: HepG2 NRF1 cis-element reporter, Attagene multiplex; actives raise or lower the signal. The procedure, abridged: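 Reporter mRNA induction or loss in HepG2 cells after 24 h dosing; cis-regulated reporter constructs report endogenous transcription-factor activity. Quantified by RT-PCR/capillary electrophoresis fluorescence, DMSO-referenced.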

Assay [14] deals with Myc proto-oncogene protein (Homo sapiens) (UniProt P01106). In words: ATG_Myc_CIS: Attagene CIS-FACTORIAL HepG2 Assay for human Myelocytomatosis (Myc) Proto-Oncogene Transcription Factor (AID 2282990). Conditions: HepG2, Attagene cis-reporter transcription factor activity; actives raise or lower the signal. Summed up:
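Cells of the HepG2 human liver line bear multiple cis-driven reporter transcription units. Reporter mRNA after 24 h exposure is reverse-transcribed, amplified, labelled and resolved by capillary electrophoresis, with gain- or loss-of-signal fitting relative to DMSO.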

Assay [15] can be described thus: ATG_NF_kB_CIS: Attagene CIS-FACTORIAL HepG2 Assay for human Nuclear Factor Kappa B (NF-kB) (AID 2282991). The settings on record: HepG2 Attagene cis-factorial NF-kB reporter mRNA; actives raise or lower the signal. Summed up: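 DMSO served as negative control and baseline for bidirectional curve fitting. Transiently transfected HepG2 cells were dosed for 24 h, then reporter transcripts were measured by RT-PCR with capillary electrophoresis detection.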

Assay [16] in a line: ATG_NRF2_ARE_CIS: Attagene CIS-FACTORIAL HepG2 Assay for human Nuclear Factor Erythroid 2 Related Factor 2 (NFR2) response to Antioxidant Response Elements (ARE) (AID 2282992). Conditions: HepG2 Attagene ARE/NRF2 reporter, transcription factor activity; actives raise or lower the signal. Summed up: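 Using transiently transfected HepG2 cells exposed for 24 h, reporter mRNA levels were determined by RT-PCR with fluorescent primer extension and capillary electrophoresis, analysed for gain or loss of signal against DMSO.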

Assay [17] is described as follows: ATG_Oct_MLP_CIS: Attagene CIS-FACTORIAL HepG2 Assay for human Octamer-Binding Transcription Factor (Oct) (AID 2282993). The settings on record: HepG2 Attagene cis-factorial Oct reporter, mRNA; actives raise or lower the signal. The procedure, abridged: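 HepG2 cells transiently transfected with cis-promoter-driven multiplexed reporter transcription units, dosed for 24 h. Reporter mRNA quantified by RT-PCR, fluorescent labelling, HpaI digestion and capillary electrophoresis; bidirectional fits versus DMSO baseline.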

Assay [18] has as its target Cellular tumor antigen p53 (Homo sapiens) (UniProt P04637). In words: ATG_p53_CIS: Attagene CIS-FACTORIAL HepG2 Assay for human p53 Transcription Factor (AID 2282994). The settings on record: HepG2 p53 cis-element reporter, Attagene mRNA; actives raise or lower the signal. The procedure, abridged: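 In HepG2 cells, reporter transcription units under cis-regulatory promoters were transiently introduced. Following 24 h treatment, RNA was processed to labelled, digested cDNA fragments read by capillary electrophoresis; fitting was bidirectional versus DMSO.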

The nature of assay [19]: ATG_ISRE_CIS: Attagene CIS-FACTORIAL HepG2 Assay for human Interferon Regulatory Factor 1 (IRF1) binding to an Interferon-Stimulated Response Element (ISRE) (AID 2282948). The settings on record: HepG2 ISRE cis-reporter (Attagene), mRNA transcription readout; actives raise or lower the signal. Summed up:
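Uses HepG2 liver cells transfected with cis-regulated reporters and measures mRNA 24 h post-dosing through RT-PCR, primer-extension labelling and capillary electrophoresis, with DMSO as negative control.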

The target in assay [20] is Signal transducer and activator of transcription 3 (Homo sapiens) (UniProt P40763). The assay is described as follows: ATG_STAT3_CIS: Attagene CIS-FACTORIAL HepG2 Assay for human Signal Transducer and Activator of Transcription 3 (STAT3) (AID 2282963). The settings on record: HepG2, Attagene cis-factorial STAT3 reporter transcription; actives raise or lower the signal. Summed up:
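Cis-factorial format: endogenous transcription factors in HepG2 drive transfected reporter units. After 24 h treatment, reporter RNA was reverse-transcribed, amplified, FAM-labelled and HpaI-digested before CE analysis; activity scored in both directions against DMSO.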

Chain of Nuclear respiratory factor 1 (Homo sapiens) (Q16656 whole entry, looked up): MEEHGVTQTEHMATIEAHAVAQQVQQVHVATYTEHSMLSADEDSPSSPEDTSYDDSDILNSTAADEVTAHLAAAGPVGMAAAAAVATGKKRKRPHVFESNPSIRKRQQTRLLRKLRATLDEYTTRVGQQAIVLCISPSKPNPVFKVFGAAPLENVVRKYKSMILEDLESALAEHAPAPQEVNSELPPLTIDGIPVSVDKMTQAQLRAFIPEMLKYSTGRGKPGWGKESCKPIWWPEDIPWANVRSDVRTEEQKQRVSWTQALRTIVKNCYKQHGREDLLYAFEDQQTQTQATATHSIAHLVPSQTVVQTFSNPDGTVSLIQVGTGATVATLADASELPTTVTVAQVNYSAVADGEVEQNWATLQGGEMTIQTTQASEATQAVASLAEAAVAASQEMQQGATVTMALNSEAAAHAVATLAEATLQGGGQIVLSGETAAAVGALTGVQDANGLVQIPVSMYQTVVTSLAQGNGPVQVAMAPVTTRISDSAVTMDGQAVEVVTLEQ
Chain of Cellular tumor antigen p53 (Homo sapiens) (P04637 whole entry, looked up, the tested form may be a part): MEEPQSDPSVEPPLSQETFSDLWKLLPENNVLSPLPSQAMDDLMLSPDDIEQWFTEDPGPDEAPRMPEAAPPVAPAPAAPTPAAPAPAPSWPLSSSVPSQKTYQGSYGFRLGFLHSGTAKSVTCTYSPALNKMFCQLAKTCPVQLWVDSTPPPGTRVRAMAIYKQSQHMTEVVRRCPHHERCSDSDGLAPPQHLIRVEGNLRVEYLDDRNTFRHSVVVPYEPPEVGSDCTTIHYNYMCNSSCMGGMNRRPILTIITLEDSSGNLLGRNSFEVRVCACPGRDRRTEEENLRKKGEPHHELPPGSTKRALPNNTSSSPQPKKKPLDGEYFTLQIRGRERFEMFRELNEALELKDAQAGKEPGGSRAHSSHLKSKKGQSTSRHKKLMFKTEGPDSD
Chain of Myc proto-oncogene protein (Homo sapiens) (P01106 whole entry, looked up): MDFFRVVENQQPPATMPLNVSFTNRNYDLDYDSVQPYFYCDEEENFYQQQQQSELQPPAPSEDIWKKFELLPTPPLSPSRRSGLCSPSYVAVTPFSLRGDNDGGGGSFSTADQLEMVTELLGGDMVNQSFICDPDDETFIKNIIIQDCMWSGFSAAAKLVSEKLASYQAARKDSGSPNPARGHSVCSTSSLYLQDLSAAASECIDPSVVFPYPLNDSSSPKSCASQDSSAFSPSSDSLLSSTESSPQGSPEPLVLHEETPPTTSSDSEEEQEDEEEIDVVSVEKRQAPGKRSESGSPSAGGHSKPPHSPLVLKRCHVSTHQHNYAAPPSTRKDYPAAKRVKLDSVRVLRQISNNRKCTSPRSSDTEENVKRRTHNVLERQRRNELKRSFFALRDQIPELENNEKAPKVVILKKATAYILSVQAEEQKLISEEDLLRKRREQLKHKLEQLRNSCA
Chain of Hepatocyte nuclear factor 6 (Homo sapiens) (Q9UBC0 whole entry, looked up): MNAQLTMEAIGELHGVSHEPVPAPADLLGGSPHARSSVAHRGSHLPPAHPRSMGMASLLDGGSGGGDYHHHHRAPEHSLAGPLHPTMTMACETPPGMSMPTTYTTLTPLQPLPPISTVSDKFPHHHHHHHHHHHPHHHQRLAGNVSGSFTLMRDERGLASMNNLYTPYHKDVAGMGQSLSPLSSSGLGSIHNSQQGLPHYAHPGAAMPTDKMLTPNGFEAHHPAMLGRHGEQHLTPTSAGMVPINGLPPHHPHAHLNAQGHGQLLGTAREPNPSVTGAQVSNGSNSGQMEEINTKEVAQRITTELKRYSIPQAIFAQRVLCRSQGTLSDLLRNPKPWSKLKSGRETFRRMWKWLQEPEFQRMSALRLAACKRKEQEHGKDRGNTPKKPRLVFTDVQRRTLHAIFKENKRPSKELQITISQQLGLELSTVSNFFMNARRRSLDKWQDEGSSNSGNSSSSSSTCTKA
Chain of Signal transducer and activator of transcription 3 (Homo sapiens) (P40763 whole entry, looked up): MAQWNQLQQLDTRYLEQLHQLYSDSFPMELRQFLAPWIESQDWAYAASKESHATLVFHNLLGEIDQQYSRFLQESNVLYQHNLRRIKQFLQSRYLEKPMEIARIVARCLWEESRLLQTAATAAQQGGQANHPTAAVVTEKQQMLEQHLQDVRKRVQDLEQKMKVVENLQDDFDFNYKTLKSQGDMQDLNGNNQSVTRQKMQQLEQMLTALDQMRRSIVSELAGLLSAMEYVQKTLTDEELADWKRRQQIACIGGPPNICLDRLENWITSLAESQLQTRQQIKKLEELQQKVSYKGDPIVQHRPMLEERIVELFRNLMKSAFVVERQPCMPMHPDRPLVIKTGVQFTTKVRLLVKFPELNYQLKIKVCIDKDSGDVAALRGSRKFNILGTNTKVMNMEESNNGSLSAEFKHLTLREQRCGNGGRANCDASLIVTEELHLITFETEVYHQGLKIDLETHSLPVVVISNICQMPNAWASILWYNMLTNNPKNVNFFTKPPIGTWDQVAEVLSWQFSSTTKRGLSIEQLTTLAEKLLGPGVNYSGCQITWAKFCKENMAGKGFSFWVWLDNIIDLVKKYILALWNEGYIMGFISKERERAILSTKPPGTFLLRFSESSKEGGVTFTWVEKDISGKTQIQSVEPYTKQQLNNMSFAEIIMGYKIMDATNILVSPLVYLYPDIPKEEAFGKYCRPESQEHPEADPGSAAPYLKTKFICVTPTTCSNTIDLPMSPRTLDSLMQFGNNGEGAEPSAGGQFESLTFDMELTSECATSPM

Usually AC50 stands for the concentration giving half of the maximal activity seen. Regarding `CNC(=O)Oc1cc(C)c(SC)c(C)c1`, the AC50 in assay [1] is 17.4 µM (active); in assay [10] it was 51.8 µM (active); in [11], 68.3 µM (active); in assay [17], 68.7 µM (active). In addition, the call in assay [2], in assay [3], in assay [4], in [5], in [6] and in assay [7] was inactive. Besides, the compound was called inactive in assay [8], in [9], in [12], in [13], in assay [14] and in assay [15]. The compound was classed as inactive in assay [16] and in [18].

In the case of `CC1(C)[C@H](C(=O)O[C@H](C#N)c2cccc(Oc3ccccc3)c2)[C@@H]1C=C(Br)Br`, the call in [1], in assay [19], in assay [2], in [3], in assay [4] and in [5] was inactive. The call in assay [20], in assay [6], in assay [7], in [8], in assay [11] and in assay [12] was inactive. Also, the compound was classed as inactive in assay [13], in [14], in assay [15], in [16], in assay [17] and in [18]. In assay [9], the concentration at half-maximal activity (AC50) is 56.7 µM (active).

`CCC(C)c1cc(C(C)(C)C)cc(-n2nc3ccccc3n2)c1O` (configuration not stated): the compound was classed as inactive in assay [1], in assay [19], in [2], in assay [3], in assay [4] and in assay [5]. Besides, the call in assay [20], in [6], in assay [7], in assay [8], in assay [9] and in assay [10] was inactive. The compound was called inactive in assay [11], in assay [12], in assay [13], in [14], in [15] and in assay [16]. For the same compound, the result in assay [17] and in assay [18] was inactive.
